Data reported in article PMC7862700, “An all-to-all approach to the identification of sequence-specific readers for epigenetic DNA modifications on cytosine”.

What was measured:
Assay in all cases: DAPPL (digital affinity profiling via proximity ligation, sequencing); 10 mM Tris-HCl pH 7.5, 50 mM NaCl, 1 mM DTT, 4% glycerol, room temperature, 30 min; GST-TFs on glutathione beads, 16-mer random dsDNA library, 0.1% formaldehyde crosslink after washing; high values mean tight binding
[1] = target: T1, FLI1 (Homo sapiens, UniProt Q01543 1-452); details: protein: recombinant; tags: N-terminal GST; dsDNA, one strand shown
T1 sequence: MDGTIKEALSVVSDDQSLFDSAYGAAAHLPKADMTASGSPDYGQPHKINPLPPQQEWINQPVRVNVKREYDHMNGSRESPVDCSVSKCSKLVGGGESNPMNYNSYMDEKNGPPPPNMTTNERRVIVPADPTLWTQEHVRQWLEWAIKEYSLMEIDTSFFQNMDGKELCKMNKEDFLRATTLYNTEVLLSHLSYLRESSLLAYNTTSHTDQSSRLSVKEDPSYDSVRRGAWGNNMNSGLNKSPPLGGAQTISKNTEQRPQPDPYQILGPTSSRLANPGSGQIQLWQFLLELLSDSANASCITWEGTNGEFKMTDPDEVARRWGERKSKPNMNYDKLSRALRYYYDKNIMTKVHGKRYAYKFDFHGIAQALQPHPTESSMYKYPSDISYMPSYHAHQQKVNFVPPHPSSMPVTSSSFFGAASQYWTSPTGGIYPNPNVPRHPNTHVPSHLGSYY
Outline: (§1)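 In yeast, human transcription factors were expressed with a GST fusion, then pulled down on glutathione beads and given DNA barcodes. Pooled with a tag-only sample, they were exposed to 200 nmole of a 16-mer random double-stranded DNA library (Tris/NaCl/DTT/glycerol buffer, room temperature, 30 min), washed, crosslinked with 0.1% formaldehyde, proximity-ligated using BsaI/T4 ligase for 1 h at 37 °C, PCR-amplified and read on an Illumina NextSeq500. Each hexamer's frequency of reads for a factor, divided by the matching frequency for the tag-only sample, gives the binding signal.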

[2] = target: SPI1 (Homo sapiens, UniProt P17947 1-270); details: protein: recombinant; tags: N-terminal GST; dsDNA, one strand shown
Outline: as §1

[3] = target: HSF1 (Homo sapiens, UniProt Q00613 1-529); details: protein: recombinant; tags: N-terminal GST; chain copies: 3; dsDNA, one strand shown
Chain of HSF1 (Q00613 whole entry): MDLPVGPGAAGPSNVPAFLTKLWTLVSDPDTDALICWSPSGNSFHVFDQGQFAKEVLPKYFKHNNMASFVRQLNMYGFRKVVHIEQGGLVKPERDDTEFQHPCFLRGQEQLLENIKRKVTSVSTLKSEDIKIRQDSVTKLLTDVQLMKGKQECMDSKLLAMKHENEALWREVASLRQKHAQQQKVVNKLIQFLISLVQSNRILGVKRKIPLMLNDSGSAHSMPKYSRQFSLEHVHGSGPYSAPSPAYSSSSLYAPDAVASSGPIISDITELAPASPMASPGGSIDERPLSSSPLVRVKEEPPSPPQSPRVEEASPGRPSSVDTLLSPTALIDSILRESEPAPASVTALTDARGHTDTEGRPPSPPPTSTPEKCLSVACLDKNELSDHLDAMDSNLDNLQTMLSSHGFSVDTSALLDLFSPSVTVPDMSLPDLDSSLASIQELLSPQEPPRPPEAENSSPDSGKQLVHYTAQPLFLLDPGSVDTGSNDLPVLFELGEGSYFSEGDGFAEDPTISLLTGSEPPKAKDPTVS
Outline: as §1

[4] = target: T2, FEV (Homo sapiens, UniProt Q99581 1-238); details: protein: recombinant; tags: N-terminal GST; dsDNA, one strand shown
T2 sequence: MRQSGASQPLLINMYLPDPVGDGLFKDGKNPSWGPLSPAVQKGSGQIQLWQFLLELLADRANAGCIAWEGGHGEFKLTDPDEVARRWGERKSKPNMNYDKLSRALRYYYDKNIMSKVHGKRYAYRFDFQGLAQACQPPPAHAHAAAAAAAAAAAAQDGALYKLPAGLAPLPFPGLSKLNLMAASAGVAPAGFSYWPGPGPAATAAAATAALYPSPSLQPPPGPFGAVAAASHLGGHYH
Outline: as §1

[5] = target: CRX (Homo sapiens, UniProt O43186 1-299); details: protein: recombinant; tags: N-terminal GST; dsDNA, one strand shown
Chain of CRX (O43186 whole entry): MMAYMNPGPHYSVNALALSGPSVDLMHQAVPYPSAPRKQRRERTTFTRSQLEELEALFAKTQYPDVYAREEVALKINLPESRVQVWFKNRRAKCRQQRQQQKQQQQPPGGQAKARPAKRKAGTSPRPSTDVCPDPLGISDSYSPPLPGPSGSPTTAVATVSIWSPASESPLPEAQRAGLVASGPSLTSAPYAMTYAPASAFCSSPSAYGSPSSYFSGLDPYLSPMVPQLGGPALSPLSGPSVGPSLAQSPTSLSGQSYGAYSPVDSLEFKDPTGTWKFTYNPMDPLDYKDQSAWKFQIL
Outline: as §1

[6] = target: T3, ELF5 (Homo sapiens, UniProt Q9UKW6-2 1-255); details: protein: recombinant; tags: N-terminal GST; dsDNA, one strand shown
T3 sequence: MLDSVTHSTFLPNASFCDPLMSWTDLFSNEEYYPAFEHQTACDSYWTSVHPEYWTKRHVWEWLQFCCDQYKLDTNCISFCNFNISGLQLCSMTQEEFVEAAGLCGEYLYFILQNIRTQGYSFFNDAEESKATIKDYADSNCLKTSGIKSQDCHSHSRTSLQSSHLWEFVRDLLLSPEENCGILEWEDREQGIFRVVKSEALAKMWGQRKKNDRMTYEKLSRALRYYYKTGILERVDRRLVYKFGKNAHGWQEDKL
Outline: as §1

[7] = target: T4, ETV2 (Homo sapiens, UniProt O00321 1-342); details: protein: recombinant; tags: N-terminal GST; dsDNA, one strand shown
T4 sequence: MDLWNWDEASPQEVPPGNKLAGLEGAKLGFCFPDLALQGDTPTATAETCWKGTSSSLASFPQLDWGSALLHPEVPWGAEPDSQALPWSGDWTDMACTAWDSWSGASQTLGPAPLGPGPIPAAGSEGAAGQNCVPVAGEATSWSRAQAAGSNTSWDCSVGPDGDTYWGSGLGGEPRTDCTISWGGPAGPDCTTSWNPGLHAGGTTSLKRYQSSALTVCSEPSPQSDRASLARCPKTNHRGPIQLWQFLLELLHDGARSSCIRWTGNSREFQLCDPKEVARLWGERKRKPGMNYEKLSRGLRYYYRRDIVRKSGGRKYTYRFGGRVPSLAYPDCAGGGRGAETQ
Outline: as §1

Sequence | binding signal [1] | binding signal [2] | binding signal [3] | binding signal [4] | binding signal [5] | binding signal [6] | binding signal [7]
AGTCTC | 1.04 fold enrichment (6-mer frequency, TF over GST control) | 1.07 fold enrichment (6-mer frequency, TF over GST control) | 1 fold enrichment (6-mer frequency, TF over GST control) |  |  |  | 
GCCGCT | 1.09 fold enrichment (6-mer frequency, TF over GST control) | 1.12 fold enrichment (6-mer frequency, TF over GST control) |  | 1.05 fold enrichment (6-mer frequency, TF over GST control) | 1.02 fold enrichment (6-mer frequency, TF over GST control) | 1.03 fold enrichment (6-mer frequency, TF over GST control) | 
CGCTAA | 1.01 fold enrichment (6-mer frequency, TF over GST control) |  | 1.09 fold enrichment (6-mer frequency, TF over GST control) |  | 1.34 fold enrichment (6-mer frequency, TF over GST control) |  | 1.09 fold enrichment (6-mer frequency, TF over GST control)
TAGGTA | 1.02 fold enrichment (6-mer frequency, TF over GST control) |  | 1.03 fold enrichment (6-mer frequency, TF over GST control) | 1 fold enrichment (6-mer frequency, TF over GST control) | 1.22 fold enrichment (6-mer frequency, TF over GST control) |  | 
TACAGC | 1.06 fold enrichment (6-mer frequency, TF over GST control) |  |  | 1.01 fold enrichment (6-mer frequency, TF over GST control) | 1.07 fold enrichment (6-mer frequency, TF over GST control) | 1.07 fold enrichment (6-mer frequency, TF over GST control) | 1.12 fold enrichment (6-mer frequency, TF over GST control)
CGCGAT | 1.02 fold enrichment (6-mer frequency, TF over GST control) | 1.09 fold enrichment (6-mer frequency, TF over GST control) | 1.23 fold enrichment (6-mer frequency, TF over GST control) |  | 1.1 fold enrichment (6-mer frequency, TF over GST control) | 1.04 fold enrichment (6-mer frequency, TF over GST control) | 1.17 fold enrichment (6-mer frequency, TF over GST control)
CGTTGC | 1.09 fold enrichment (6-mer frequency, TF over GST control) |  |  | 1.11 fold enrichment (6-mer frequency, TF over GST control) |  | 1.03 fold enrichment (6-mer frequency, TF over GST control) | 1.12 fold enrichment (6-mer frequency, TF over GST control)
TAAGTC | 1 fold enrichment (6-mer frequency, TF over GST control) |  | 1.21 fold enrichment (6-mer frequency, TF over GST control) |  | 1.79 fold enrichment (6-mer frequency, TF over GST control) |  | 
GGTAAC | 1.1 fold enrichment (6-mer frequency, TF over GST control) | 1.02 fold enrichment (6-mer frequency, TF over GST control) |  | 1.05 fold enrichment (6-mer frequency, TF over GST control) |  | 1.02 fold enrichment (6-mer frequency, TF over GST control) | 
GGTTCT | 1.07 fold enrichment (6-mer frequency, TF over GST control) |  | 1.54 fold enrichment (6-mer frequency, TF over GST control) |  |  | 1.01 fold enrichment (6-mer frequency, TF over GST control) | 1.19 fold enrichment (6-mer frequency, TF over GST control)
GCTGCA | 1.09 fold enrichment (6-mer frequency, TF over GST control) | 1 fold enrichment (6-mer frequency, TF over GST control) |  | 1.01 fold enrichment (6-mer frequency, TF over GST control) |  |  | 1.01 fold enrichment (6-mer frequency, TF over GST control)
